# According to ChEMBL document CHEMBL3988442, “University of Dundee, Small-Polar-MMV Screening Library” (2021):
# For some assays here: Results with a measured potency or affinity are listed apart.
# Tests used:
# Set-up in all cases: scale not given: direction of the effect not stated beside the values
# [1] = molecular target: Protein translocase subunit SecA (Escherichia coli (strain K12)) (UniProt P10408); test: Assay to Identify E. coli SecA ATPase Inhibitors; format: functional; conditions: 30 µM
# [2] = molecular target: T1, Ubiquitin-activating enzyme e1, putative (Leishmania donovani (strain BPK282A1)) (UniProt E9BSI1); test: Leishmania donovani Ubiquitin Activating Enzyme (LdE1); format: functional; conditions: 30 µM
# T1 sequence (whole entry): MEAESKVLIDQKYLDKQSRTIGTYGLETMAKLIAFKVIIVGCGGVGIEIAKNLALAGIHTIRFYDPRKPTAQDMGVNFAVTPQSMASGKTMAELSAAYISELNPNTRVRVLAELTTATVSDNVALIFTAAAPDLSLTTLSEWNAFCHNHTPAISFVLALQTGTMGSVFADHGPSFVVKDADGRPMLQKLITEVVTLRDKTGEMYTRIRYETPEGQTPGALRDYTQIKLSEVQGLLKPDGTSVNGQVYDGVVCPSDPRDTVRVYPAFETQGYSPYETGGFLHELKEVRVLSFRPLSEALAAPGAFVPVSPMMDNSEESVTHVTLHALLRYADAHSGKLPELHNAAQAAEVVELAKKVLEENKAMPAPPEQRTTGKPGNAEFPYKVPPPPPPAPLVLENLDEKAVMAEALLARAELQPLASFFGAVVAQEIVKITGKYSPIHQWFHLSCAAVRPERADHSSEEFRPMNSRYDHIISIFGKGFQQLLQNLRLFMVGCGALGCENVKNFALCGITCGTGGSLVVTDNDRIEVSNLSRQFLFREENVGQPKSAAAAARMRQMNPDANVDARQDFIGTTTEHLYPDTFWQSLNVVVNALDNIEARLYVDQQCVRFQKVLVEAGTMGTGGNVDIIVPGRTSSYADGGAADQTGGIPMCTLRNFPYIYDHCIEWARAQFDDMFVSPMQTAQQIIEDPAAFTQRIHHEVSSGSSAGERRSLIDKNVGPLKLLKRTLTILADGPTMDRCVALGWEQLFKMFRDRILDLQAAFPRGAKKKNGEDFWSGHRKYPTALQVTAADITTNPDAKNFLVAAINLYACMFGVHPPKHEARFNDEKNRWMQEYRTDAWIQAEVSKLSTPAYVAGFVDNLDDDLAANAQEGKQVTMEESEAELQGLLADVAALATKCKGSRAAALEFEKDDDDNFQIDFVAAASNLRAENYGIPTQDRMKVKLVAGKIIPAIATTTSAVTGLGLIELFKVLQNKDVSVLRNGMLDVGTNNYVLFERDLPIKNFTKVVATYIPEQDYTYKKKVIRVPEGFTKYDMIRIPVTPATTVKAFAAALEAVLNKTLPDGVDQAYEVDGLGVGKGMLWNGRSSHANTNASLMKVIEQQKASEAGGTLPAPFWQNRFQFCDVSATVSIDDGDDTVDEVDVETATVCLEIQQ
# [3] = molecular target: Sialic acid-binding Ig-like lectin 9 (Homo sapiens) (UniProt Q9Y336); test: Hs-Siglec9 ALPHAscreen SOP 20170721; conditions: 10 µM
# Trypanosoma cruzi = test: Trypanosoma cruzi phosphomannomutase and mannose-1-phosphate guanylyltransferase assay; format: functional; conditions: 10 µM
# [4] = molecular target: T2, Arginase-2, mitochondrial (Homo sapiens) (UniProt P78540); test: in vitro enzyme assay to detect the production of urea directly proportional to the activity of Arginase II; format: functional; conditions: 33.3 µM; also: in the data most compounds retested in dose-response had high values
# T2 sequence (whole entry): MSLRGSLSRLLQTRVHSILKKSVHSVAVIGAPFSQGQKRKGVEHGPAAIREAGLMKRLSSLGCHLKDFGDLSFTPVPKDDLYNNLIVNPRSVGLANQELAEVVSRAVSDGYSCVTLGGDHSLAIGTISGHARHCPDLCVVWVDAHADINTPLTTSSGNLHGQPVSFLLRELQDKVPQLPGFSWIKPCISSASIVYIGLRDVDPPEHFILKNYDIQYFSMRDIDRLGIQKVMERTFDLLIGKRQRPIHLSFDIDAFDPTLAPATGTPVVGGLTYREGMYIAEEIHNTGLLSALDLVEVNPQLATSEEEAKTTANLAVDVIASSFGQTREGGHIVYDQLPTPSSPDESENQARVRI
# [5] = molecular target: T3, Proteasome subunit beta (Trypanosoma cruzi) (UniProt O96673); test: Trypanosoma cruzi proteasome chymotrypsin-like activity (TcProtChymo) assay.; also: in the data most compounds retested in dose-response had high values; format: functional; conditions: 9.37 µM
# T3 sequence (whole entry): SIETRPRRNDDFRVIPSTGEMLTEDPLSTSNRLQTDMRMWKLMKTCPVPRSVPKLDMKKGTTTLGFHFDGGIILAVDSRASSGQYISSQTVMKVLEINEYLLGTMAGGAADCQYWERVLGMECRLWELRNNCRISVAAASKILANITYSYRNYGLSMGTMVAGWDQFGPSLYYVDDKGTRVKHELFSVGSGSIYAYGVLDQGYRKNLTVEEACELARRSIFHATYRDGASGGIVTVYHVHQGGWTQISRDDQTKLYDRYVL
# Homo sapiens = organism: Homo sapiens; test: To identify inhibition of the IFN signalling (Jak-Stat) pathway via expression of an eGFP reporter gene under the control of an IFN-stimulated response element (ISRE) containing MxA promoter.; format: functional; conditions: 30 µM
# [6] = molecular target: T4, Tyrosyl-tRNA synthetase, putative (Trypanosoma cruzi (strain CL Brener)) (UniProt Q4DSP6); test: Trypanosoma cruzi tyrosyl tRNA synthetase (TcYRS) _High Tyrosine SOP; format: functional; conditions: 30 µM; also: in the data most compounds retested in dose-response had high values
# T4 sequence (whole entry): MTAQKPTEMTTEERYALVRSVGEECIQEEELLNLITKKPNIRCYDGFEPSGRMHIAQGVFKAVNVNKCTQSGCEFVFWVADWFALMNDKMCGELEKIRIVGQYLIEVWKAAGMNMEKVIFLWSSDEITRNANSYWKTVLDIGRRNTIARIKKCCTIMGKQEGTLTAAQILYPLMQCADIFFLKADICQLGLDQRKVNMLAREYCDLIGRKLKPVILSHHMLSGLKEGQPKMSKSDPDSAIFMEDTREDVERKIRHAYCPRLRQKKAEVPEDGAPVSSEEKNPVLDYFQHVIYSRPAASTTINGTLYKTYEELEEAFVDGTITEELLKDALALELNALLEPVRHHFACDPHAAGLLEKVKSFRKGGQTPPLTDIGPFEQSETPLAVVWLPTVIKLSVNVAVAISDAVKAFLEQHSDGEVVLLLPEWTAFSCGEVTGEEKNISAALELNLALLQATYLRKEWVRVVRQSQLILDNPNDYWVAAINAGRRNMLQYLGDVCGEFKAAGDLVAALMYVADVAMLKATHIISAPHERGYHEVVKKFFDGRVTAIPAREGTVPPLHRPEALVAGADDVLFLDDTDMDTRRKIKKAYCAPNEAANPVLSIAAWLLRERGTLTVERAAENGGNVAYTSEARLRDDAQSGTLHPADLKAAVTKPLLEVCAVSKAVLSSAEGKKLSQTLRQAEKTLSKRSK
# [7] = molecular target: T4, Tyrosyl-tRNA synthetase, putative (Trypanosoma cruzi (strain CL Brener)); test: Trypanosoma cruzi tyrosyl tRNA synthetase (TcYRS) SOP; format: functional; conditions: 30 µM
# [8] = molecular target: Chromo domain-containing protein 1 (Saccharomyces cerevisiae (strain ATCC 204508 / S288c) (Baker's yeast)) (UniProt P32657); test: ScCHD-1 Enzyme Inhibition Assay; format: functional; conditions: 30 µM; also: in the data most compounds retested in dose-response had high values
# Chromo domain-containing protein 1 (Saccharomyces cerevisiae (strain ATCC 204508 / S288c) (Baker's yeast)), sequence (P32657 whole entry, the tested form may be a part): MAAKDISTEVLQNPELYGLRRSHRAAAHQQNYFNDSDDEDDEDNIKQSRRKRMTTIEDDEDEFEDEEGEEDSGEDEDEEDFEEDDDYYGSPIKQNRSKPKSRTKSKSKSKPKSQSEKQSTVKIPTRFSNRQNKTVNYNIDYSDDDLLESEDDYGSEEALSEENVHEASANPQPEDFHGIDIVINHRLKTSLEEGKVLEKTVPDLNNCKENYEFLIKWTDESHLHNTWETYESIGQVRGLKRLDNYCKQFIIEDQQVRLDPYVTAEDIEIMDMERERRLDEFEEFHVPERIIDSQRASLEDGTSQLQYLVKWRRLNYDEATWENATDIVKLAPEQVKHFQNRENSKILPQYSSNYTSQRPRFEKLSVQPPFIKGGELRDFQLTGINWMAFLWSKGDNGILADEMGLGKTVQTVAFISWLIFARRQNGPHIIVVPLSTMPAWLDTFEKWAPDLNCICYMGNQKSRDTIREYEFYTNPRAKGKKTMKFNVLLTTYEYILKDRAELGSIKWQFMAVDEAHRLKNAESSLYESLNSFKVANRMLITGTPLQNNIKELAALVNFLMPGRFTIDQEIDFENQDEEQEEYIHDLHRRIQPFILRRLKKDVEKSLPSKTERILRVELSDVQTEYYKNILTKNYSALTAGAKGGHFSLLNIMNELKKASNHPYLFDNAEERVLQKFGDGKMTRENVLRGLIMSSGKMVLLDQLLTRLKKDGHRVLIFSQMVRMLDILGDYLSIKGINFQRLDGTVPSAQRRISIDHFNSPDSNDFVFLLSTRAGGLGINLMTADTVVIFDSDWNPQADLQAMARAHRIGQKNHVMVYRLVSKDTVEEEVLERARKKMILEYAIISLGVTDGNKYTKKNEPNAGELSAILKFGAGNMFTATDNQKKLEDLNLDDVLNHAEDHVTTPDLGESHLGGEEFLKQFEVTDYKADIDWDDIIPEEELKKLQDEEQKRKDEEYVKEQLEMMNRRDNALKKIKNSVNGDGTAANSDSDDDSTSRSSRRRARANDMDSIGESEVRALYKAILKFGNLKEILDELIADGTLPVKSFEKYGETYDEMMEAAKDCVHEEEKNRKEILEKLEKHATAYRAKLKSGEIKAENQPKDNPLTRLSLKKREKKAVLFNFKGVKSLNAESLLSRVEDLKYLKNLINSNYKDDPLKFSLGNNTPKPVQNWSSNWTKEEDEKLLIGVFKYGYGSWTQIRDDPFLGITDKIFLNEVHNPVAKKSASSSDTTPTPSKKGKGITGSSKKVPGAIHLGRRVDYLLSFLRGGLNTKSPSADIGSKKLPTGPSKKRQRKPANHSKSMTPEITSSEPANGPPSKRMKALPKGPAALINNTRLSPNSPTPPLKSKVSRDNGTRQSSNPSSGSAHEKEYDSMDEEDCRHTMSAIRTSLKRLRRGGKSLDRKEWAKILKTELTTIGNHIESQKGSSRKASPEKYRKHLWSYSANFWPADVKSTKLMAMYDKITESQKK
# Protein translocase subunit SecA (Escherichia coli (strain K12)), sequence (P10408 whole entry): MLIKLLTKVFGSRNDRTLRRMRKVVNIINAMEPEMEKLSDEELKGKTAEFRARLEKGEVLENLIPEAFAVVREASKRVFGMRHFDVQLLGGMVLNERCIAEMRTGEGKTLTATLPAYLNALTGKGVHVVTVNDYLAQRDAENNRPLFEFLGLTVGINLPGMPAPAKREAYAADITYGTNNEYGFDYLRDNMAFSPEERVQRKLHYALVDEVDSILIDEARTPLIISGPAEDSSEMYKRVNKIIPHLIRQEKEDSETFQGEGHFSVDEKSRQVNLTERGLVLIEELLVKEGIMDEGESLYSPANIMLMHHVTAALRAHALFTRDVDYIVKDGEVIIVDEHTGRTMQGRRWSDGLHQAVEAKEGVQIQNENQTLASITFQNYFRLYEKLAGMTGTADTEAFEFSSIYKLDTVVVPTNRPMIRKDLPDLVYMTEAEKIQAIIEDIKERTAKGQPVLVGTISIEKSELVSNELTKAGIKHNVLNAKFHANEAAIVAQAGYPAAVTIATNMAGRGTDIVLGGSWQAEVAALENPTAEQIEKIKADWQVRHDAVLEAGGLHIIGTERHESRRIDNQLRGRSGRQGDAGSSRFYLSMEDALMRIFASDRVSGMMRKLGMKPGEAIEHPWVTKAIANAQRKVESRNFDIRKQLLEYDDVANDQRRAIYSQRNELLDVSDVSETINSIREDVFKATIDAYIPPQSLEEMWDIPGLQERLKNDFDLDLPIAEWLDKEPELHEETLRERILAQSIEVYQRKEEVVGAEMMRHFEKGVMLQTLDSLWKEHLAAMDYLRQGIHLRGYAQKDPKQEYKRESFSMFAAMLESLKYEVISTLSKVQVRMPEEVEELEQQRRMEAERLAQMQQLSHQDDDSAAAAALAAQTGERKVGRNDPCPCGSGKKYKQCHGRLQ
# Sialic acid-binding Ig-like lectin 9 (Homo sapiens), sequence (Q9Y336 whole entry): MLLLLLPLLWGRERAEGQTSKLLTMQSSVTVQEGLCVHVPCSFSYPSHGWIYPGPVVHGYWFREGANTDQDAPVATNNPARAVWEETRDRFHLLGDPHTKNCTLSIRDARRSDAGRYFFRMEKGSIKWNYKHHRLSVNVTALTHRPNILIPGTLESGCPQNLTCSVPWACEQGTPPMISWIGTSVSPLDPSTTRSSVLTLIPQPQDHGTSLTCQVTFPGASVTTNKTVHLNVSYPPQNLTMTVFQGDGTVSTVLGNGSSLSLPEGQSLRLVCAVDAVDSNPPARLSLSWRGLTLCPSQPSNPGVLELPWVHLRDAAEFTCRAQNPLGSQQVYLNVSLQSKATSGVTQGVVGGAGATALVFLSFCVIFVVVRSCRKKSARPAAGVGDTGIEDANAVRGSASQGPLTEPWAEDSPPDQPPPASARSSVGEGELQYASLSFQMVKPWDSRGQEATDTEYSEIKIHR
SMILES,Percent Effect [1] [%],Percent Effect [2] [%],Percent Effect [3] [%],Percent Effect (Trypanosoma cruzi) [%],Percent Effect [4] [%],Percent Effect [5] [%],Percent Effect (Homo sapiens) [%],Percent Effect [6] [%],Percent Effect [7] [%],Percent Effect [8] [%]
CC(C)NC(=O)CC1COC2(CCN(Cc3cccs3)CC2)C1 (stereo not given),-3.1,16.9,-2.18,-3.19,1.37,4.89,-2.98,4.83,7.5,-13.3
CC(Cn1cccn1)NC(=O)Cc1cccs1 (stereo not given),-0.712,16,1.17,3.41,3.99,6.36,28.8,0.526,7.69,-16
Cn1ccnc1CN1CCCC1c1noc(C2CC2)n1 (stereo not given),-1.78,0,-0.931,0,1.33,6.19,-3.87,5.79,10.3,-4.32
Cc1ccn(-c2cccc(C(=O)N3CCCC(n4ccnc4C)C3)c2)n1 (stereo not given),-0.853,7.79,11.9,-9.7,-3.89,8.42,26.1,5.88,9.41,-1.96
CCn1nc2c(cc1=O)CN(Cc1nc(-c3ccsc3)no1)CC2,-2.79,0,3.78,-0.282,6.56,4.18,27.8,4.31,6.02,-6.49
Cc1cc(CN(C)C(=O)c2ccc(C(F)(F)F)nc2)no1,-1.51,-2.67,3.03,-3.61,3.1,1.27,-6.24,-1.58,5.13,14.8
N#Cc1ccccc1C(=O)N1C[C@H](CO)C[C@H](CN2CCCC2)C1,-4.41,-54,7.55,6.69,16.4,5.65,-3.94,2.66,9.76,-1.92
Cc1ccc(NC(=O)C2CSCN2C(=O)c2cnn(C)c2)c(C)c1 (stereo not given),-6.12,5.13,11,3.29,-0.41,-1.28,0.716,4.31,18.1,-1.32
CCc1cc(O)nc(C2CCCN2C(=O)c2cccnc2)n1 (stereo not given),5.68,14.7,-8.39,-6.71,3.1,15.1,13,0,5,-14.4
COCC1CC2(CCN(Cc3cnn(C)c3)CC2)CN1C(C)C (stereo not given),-5.94,6.49,-6.16,-2.82,-4.45,11.6,2.36,-2.63,2.56,-4
FC(F)(F)c1nc(NC2CCCC2)c2ccccc2n1,1.99,-2.7,-2.53,-0.291,5.94,9.76,45.1,0.532,-2.44,35
Cc1cc(C)n(CCC(=O)N2CCCC(n3cncn3)C2)n1 (stereo not given),-6.39,10.7,6.15,2.01,-3.99,5.68,-5.14,5.79,15.4,-9.86
CCc1nccn1-c1cncc(C2CCCN2Cc2ccc(F)cc2)n1 (stereo not given),-7.77,4,1.71,1.97,0.443,-0.328,35.7,4.23,5,-27.1
COc1ccc(CN2CCC3(CC2)CCN(CC(C)C)C3=O)cc1,-1.79,-1.3,-0.794,-0.75,-3.2,-0.601,6.85,0.966,0,-5.19
Cc1ccc(Cl)cc1N1CCC(CNC(=O)CC(F)(F)F)C1 (stereo not given),-3.87,-2.56,-7.65,-2.54,1.23,7.25,38.9,-0.478,-3.61,0.808
COC1CCCN(Cc2nc(Cc3ccccc3F)no2)C1 (stereo not given),-7.36,-5.41,1.17,2.04,1.75,1.71,3.24,5.85,14.6,0.44
CNC(=O)[C@@H]1C[C@H]2CN(Cc3ccco3)C[C@H]2N1C,-3.02,-27.3,-0.86,-3.19,4.11,16.7,-13.8,9.66,12.5,-2.19
CN(Cc1nnc(C2CC2)o1)C1CCN(CCCc2cnn(C)c2)C1 (stereo not given),-0.864,10.7,-3.87,-2.61,-2.22,22.1,18.5,11.1,15.4,-5.79
COc1ccc(C(=O)NCCCn2ccnc2)c(OC)n1,-2.17,24.7,1.39,3.75,0,10.6,11.6,6.76,22.5,-12.8
OC(COCc1ccccc1F)CN1CCc2c(ncn2C2CC2)C1 (stereo not given),-3.46,-5.33,7.5,-4.02,2.66,8.06,10.4,2.63,0,-6.26
O=C1CO[C@@H]2CN(Cc3cccs3)C[C@H]2N1CC1CC1,-6.35,19.5,-2.08,2.04,1.62,13.9,-6.77,13.2,17.9,-0.629
Cc1cn[nH]c1C1CCCCN1C(=O)CCN1CCCCCC1 (stereo not given),0.428,4,-1.68,-7.89,1.77,10,10.3,2.12,5,-25
CN(C)c1cc(C(=O)N2CCCN(Cc3cscn3)CC2)ccn1,-2,7.79,1.09,2.05,6.76,-4.39,1.34,6.86,16.5,-5.32
